Here are results for 4 compounds from PubChem BioAssay (EPA / NIEHS).

Holding throughout (details): mRNA level, 48 h; actives raise or lower the signal
Read-out in assay [1]: Forkhead box O1 (FOXO1), FOXO1 (gene 2308)
Put plainly: LTEA_HepaRG_FOXO1: Life Technologies and Expression Analysis (LTEA) Assay for Forkhead box O1 (FOXO1) using HepaRG (AID 2283456). Summed up:
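Using one lot of HepaRG hepatic cells kept in 0.5% DMSO, the team applied test chemicals in duplicate, half-log dilutions from 100 uM, for 48 h. Expression, normalised to ACTB/GAPDH/POLR2A, was compared with vehicle in either direction.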

Read-out in assay [2]: growth arrest and DNA damage 45 (GADD45A), GADD45A (gene 1647)
As to the kind of experiment: LTEA_HepaRG_GADD45A: Life Technologies and Expression Analysis (LTEA) Assay for growth arrest and DNA damage 45 (GADD45A) using HepaRG (AID 2283458). Summed up:
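Eight-point concentration-response in HepaRG cells: 48 h chemical exposure, 0.5% DMSO vehicle, top dose 100 uM. Normalized qRT-PCR mRNA readout with bidirectional fitting relative to DMSO.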

Read-out in assay [3]: Forkhead box O3 (FOXO3), FOXO3 (gene 2309)
As to the kind of experiment: LTEA_HepaRG_FOXO3: Life Technologies and Expression Analysis (LTEA) Assay for Forkhead box O3 (FOXO3) using HepaRG (AID 2283459). Summed up:
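Gene-expression endpoint: FOXO3 transcript level by qRT-PCR in HepaRG cultures treated 48 h with chemicals up to 100 uM (half-log, 0.5% DMSO vehicle).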

Read-out in assay [4]: ABC Transporter (ABCB1), ABCB1 (gene 5243)
As to the kind of experiment: LTEA_HepaRG_ABCB1: Life Technologies and Expression Analysis (LTEA) Assay for ABC Transporter (ABCB1) using HepaRG (AID 2283460). The procedure, abridged:
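Human liver HepaRG line treated 48 h with up to 100 uM compound (eight half-log points, 0.5% DMSO); ABCB1 mRNA change fitted bidirectionally against DMSO controls.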

Read-out in assay [5]: growth arrest and DNA damage 45 (GADD45B), GADD45B (gene 4616)
Put plainly: LTEA_HepaRG_GADD45B: Life Technologies and Expression Analysis (LTEA) Assay for growth arrest and DNA damage 45 (GADD45B) using HepaRG (AID 2283461). The procedure, abridged: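 Differentiated HepaRG cells, plated 48 h then switched to serum-free induction medium, were exposed 48 h in duplicate to eight half-log concentrations from 100 uM in 0.5% DMSO; mRNA quantified by qRT-PCR, normalized to ACTB/GAPDH/POLR2A, bidirectional fit versus DMSO.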

Read-out in assay [6]: ABC Transporter (ABCC3), ABCC3 (gene 8714)
As to the kind of experiment: LTEA_HepaRG_ABCC3: Life Technologies and Expression Analysis (LTEA) Assay for ABC Transporter (ABCC3) using HepaRG (AID 2283462). The procedure, abridged:
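HepaRG cells in serum-free induction medium were exposed for 48 h in duplicate to 8-point half-log concentrations topping at 100 uM in 0.5% DMSO. ABCC3 mRNA was measured by qRT-PCR normalized to ACTB, GAPDH and POLR2A, with bidirectional fitting versus DMSO.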

Read-out in assay [7]: ABC Transporter (ABCB11), ABCB11 (gene 8647)
Put plainly: LTEA_HepaRG_ABCB11: Life Technologies and Expression Analysis (LTEA) Assay for ABC Transporter (ABCB11) using HepaRG (AID 2283463). Summed up:
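Using HepaRG cultures held in 0.5% DMSO, chemicals were tested at half-log dilutions from 100 uM for 48 h. Induction or suppression of ABCB11 mRNA, normalized to ACTB, GAPDH and POLR2A, was fitted bidirectionally against vehicle.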

Read-out in assay [8]: ABC Transporter (ABCC2), ABCC2 (gene 1244)
Put plainly: LTEA_HepaRG_ABCC2: Life Technologies and Expression Analysis (LTEA) Assay for ABC Transporter (ABCC2) using HepaRG (AID 2283464). Summed up: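 HepaRG cells were plated 48 h, switched to serum-free induction medium, then exposed in duplicate for 48 h to 8 concentrations (top 100 uM, half-log steps, 0.5% DMSO). ABCC2 mRNA was measured by qRT-PCR normalized to ACTB/GAPDH/POLR2A; bidirectional fitting versus DMSO.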

Read-out in assay [9]: Broad substrate specificity ATP-binding cassette transporter ABCG2 (Homo sapiens) (UniProt Q9UNQ0)
Put plainly: LTEA_HepaRG_ABCG2: Life Technologies and Expression Analysis (LTEA) Assay for ABC Transporter (ABCG2) using HepaRG (AID 2283465). The procedure, abridged:
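Gene expression of ABCG2 in HepaRG liver cells is quantified by qRT-PCR following 48 h exposure across an eight-point series topping at 100 uM. Values come from bidirectional fitting relative to DMSO vehicle.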

Read-out in assay [10]: ATP-citrate lyase (ACLY), ACLY (gene 47)
As to the kind of experiment: LTEA_HepaRG_ACLY: Life Technologies and Expression Analysis (LTEA) Assay for ATP-citrate lyase (ACLY) using HepaRG (AID 2283466). Summed up:
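ACLY expression changes in human HepaRG liver cells are quantified by qRT-PCR after 48 h exposure to test chemicals (maximum 100 uM, half-log steps). Values are fitted in both directions relative to 0.5% DMSO vehicle.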

Read-out in assay [11]: Peroxisomal acyl-coenzyme A oxidase 1 (ACOX1) gene, ACOX1 (gene 51)
Put plainly: LTEA_HepaRG_ACOX1: Life Technologies and Expression Analysis (LTEA) Assay for Peroxisomal acyl-coenzyme A oxidase 1 (ACOX1) gene using HepaRG (AID 2283467). Summed up: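 Human HepaRG hepatic cultures, 48 h treatment with test chemicals up to 100 uM. ACOX1 expression read by qRT-PCR relative to 0.5% DMSO vehicle.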

Read-out in assay [12]: Alkaline Phosphatase, Placental (ALPP) gene, ALPP (gene 250)
As to the kind of experiment: LTEA_HepaRG_ALPP: Life Technologies and Expression Analysis (LTEA) Assay for Alkaline Phosphatase, Placental (ALPP) gene using HepaRG (AID 2283468). Summed up:
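Differentiated human HepaRG cells were plated and cultured 48 h, then exposed in duplicate for 48 h in serum-free induction medium to eight half-log concentrations from 100 uM in 0.5% DMSO. ALPP mRNA was measured by TaqMan qRT-PCR, normalized to ACTB, GAPDH, POLR2A.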

Read-out in assay [13]: Bcl-2 (BAD) gene, BAD (gene 572)
As to the kind of experiment: LTEA_HepaRG_BAD: Life Technologies and Expression Analysis (LTEA) Assay for Bcl-2 (BAD) gene using HepaRG (AID 2283469). The procedure, abridged: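 Activity values reflect up- or down-regulation of BAD mRNA in human HepaRG hepatic cells treated 48 h in serum-free medium, with eight-point half-log dosing capped at 100 uM and 0.5% DMSO vehicle.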

Read-out in assay [14]: Bcl-2 (BAX) gene, BAX (gene 581)
As to the kind of experiment: LTEA_HepaRG_BAX: Life Technologies and Expression Analysis (LTEA) Assay for Bcl-2 (BAX) gene using HepaRG (AID 2283470). The procedure, abridged: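 Human HepaRG cells treated in duplicate for 48 h across eight concentrations (max 100 uM, 0.5% DMSO); BAX expression measured by qRT-PCR.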

Read-out in assay [15]: adenosine kinase (ADK) gene, ADK (gene 132)
Put plainly: LTEA_HepaRG_ADK: Life Technologies and Expression Analysis (LTEA) Assay for adenosine kinase (ADK) gene using HepaRG (AID 2283471). The procedure, abridged:
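HepaRG (human liver), 48 h chemical exposure, 8-pt half-log series, top 100 uM, 0.5% DMSO vehicle. Readout: ADK mRNA by qRT-PCR vs housekeeping genes; bidirectional curve fit relative to DMSO baseline.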

Read-out in assay [16]: Alpha-fetoprotein (AFP) gene, AFP (gene 174)
Put plainly: LTEA_HepaRG_AFP: Life Technologies and Expression Analysis (LTEA) Assay for Alpha-fetoprotein (AFP) gene using HepaRG (AID 2283472). The procedure, abridged: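 Measures AFP mRNA change in HepaRG after 48 h chemical exposure (8 half-log concentrations, highest 100 uM, 0.5% DMSO). Fold change relative to DMSO, fitted in both directions.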

Read-out in assay [17]: BCL2L11 (gene 10018)
As to the kind of experiment: LTEA_HepaRG_BCL2L11: Life Technologies and Expression Analysis (LTEA) Assay for Bcl-2 (BCL2L11) gene using HepaRG (AID 2283473). The procedure, abridged: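 Differentiated human HepaRG cells in serum-free induction medium were exposed in duplicate for 48 h to eight concentrations (top 100 uM, half-log steps, 0.5% DMSO). BCL2L11 mRNA was quantified by TaqMan qRT-PCR, normalized to ACTB/GAPDH/POLR2A, bidirectional fit versus DMSO.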

Read-out in assay [18]: Apoptosis regulator Bcl-2 (Homo sapiens) (UniProt P10415)
As to the kind of experiment: LTEA_HepaRG_BCL2: Life Technologies and Expression Analysis (LTEA) Assay for Bcl-2 gene using HepaRG (AID 2283475). Summed up: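 Each chemical was tested in duplicate on HepaRG cultures held in serum-free induction medium for 48 h, highest concentration 100 uM with half-log dilutions. Transcript levels came from multiplexed qRT-PCR, normalised to housekeeping genes; activity was scored in either direction relative to DMSO.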

Read-out in assay [19]: Bcl-2 (BID) gene, BID (gene 637)
As to the kind of experiment: LTEA_HepaRG_BID: Life Technologies and Expression Analysis (LTEA) Assay for Bcl-2 (BID) gene using HepaRG (AID 2283476). The procedure, abridged: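 Assay used HepaRG hepatic cells treated 48 h in serum-free medium with half-log dilutions from 100 uM. Endpoint: BID mRNA, qRT-PCR, normalized to ACTB/GAPDH/POLR2A.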

Some structures have more than one record in an assay (separate samples or runs), and their calls can disagree. The source made the active and inactive calls. How the source made its calls: active means hit-call score of the fitted dose curve at least 0.9, where 1 is the maximum; inactive means score below 0.9.

Chain of Broad substrate specificity ATP-binding cassette transporter ABCG2 (Homo sapiens) (Q9UNQ0 whole entry, looked up): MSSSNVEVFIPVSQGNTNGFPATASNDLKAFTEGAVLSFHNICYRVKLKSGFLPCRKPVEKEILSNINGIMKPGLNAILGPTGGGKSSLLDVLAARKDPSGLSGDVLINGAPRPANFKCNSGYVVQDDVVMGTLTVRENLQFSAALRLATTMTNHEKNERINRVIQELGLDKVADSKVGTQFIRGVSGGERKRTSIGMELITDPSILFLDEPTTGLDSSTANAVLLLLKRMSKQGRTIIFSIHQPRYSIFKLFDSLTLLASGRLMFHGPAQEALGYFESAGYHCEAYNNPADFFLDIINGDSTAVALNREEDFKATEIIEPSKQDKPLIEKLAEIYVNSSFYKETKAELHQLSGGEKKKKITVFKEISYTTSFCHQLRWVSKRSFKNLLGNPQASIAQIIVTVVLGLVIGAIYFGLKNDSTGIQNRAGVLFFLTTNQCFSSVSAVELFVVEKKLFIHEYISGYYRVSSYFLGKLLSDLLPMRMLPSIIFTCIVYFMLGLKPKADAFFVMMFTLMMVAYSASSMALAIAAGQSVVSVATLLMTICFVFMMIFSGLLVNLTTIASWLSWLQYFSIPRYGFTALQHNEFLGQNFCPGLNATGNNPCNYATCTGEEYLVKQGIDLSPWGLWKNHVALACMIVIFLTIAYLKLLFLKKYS
Chain of Apoptosis regulator Bcl-2 (Homo sapiens) (P10415 whole entry, looked up): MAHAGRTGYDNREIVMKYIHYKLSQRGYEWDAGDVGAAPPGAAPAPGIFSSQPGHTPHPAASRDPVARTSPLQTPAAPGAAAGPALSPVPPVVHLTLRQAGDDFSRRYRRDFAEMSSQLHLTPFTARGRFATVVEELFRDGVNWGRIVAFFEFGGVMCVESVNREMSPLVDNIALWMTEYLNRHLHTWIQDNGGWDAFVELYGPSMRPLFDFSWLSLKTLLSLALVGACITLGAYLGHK

Regarding `ClCC(Cl)CCl`, the compound was classed as inactive in [1], in assay [2], in assay [3], in [4], in assay [5] and in [6]. For the same compound, the result in [7], in assay [8], in assay [9], in [10], in assay [11] and in assay [12] was inactive. Moreover, the compound was classed as inactive in assay [13], in assay [15], in assay [16], in assay [17] and in assay [18]. In addition, the figures for the AC50 in [14] and in [19] were 9.92 µM (active) and 84.3 µM (active), respectively.
Turning to `CC(=O)[O][Hg][c]1ccccc1`, the AC50 in assay [1] is 12.9 µM (active); in [2], 16.3 µM (active); in [3], 14.5 µM (active); in assay [4] it was 24.1 µM (active); in assay [6], 13 µM (active); in [7], 1.22 µM (active). Also, the AC50 was 27.2 µM (active) in [8]; 23.3 µM (active) in assay [10]; 15.2 µM (active) in assay [11]; 0.646 µM (active) in assay [12]; 12.7 µM (active) in assay [13]; 0.552 µM (active) in assay [14]. Moreover, the AC50 in assay [15] was 31.5 µM (active); in assay [16], 5 µM (active); in assay [17] it was 11.9 µM (active). Besides, the result in assay [5], in assay [9], in [18] and in assay [19] was inactive.
Regarding `CCN1CCC2(CC1)COc1cc3c(cc12)N(C(=O)c1ccc(-c2ccc(-c4nnc(C)o4)cc2C)cc1)CC3`, the AC50 in assay [1] was 27.7 µM (active); in [2], 75.3 µM (active); in [3], 17.4 µM (active); in assay [4], 17.4 µM (active); in assay [5], 12.5 µM (active); in [6] it was 71.6 µM (active). Moreover, the AC50 in [8] was 18.5 µM (active); in [10], 21.5 µM (active); in assay [11], 30.2 µM (active); in assay [15], 21.3 µM (active). Further, the compound was called inactive in assay [7], in [9], in [12], in [13], in assay [14] and in [16]. In addition, the result in assay [17], in [18] and in [19] was inactive.
As to `COc1cc(-c2ccc(N)c(OC)c2)ccc1N`, the call in assay [1], in assay [2], in assay [3], in assay [4], in assay [5] and in assay [6] was inactive. Also, the result in [7], in assay [8], in assay [9], in assay [10], in assay [11] and in assay [12] was inactive. Besides, the call in assay [13], in [14], in assay [15], in assay [17], in assay [18] and in [19] was inactive. For the same compound, the AC50 was 50 µM (active) in assay [4]; 50 µM (active) in assay [5]; 71.5 µM (active) in assay [7]; 50 µM (active) in assay [8]; 25 µM (active) in assay [9]; 50 µM (active) in assay [16].

By AC50 is commonly meant the concentration at which the activity in the assay is half-maximal.
